# GLP-1R inv ag: inverse agonists of human GLP-1 receptor; Potency, µM (top dose mostly 38.3 µM), for inactives: top-dose activity change, negative = inhibition, usual class: inhibitors; hit rate 1.6% among 410,000; HEK293 GLP-1R CRE-luciferase, luminescence, 24 h; GLP-1R form is constitutively active; AID 624417; note: % is set by controls: 0 for no effect and ±100 for the full control effect; nearly all actives have a fitted effect of over 55% in size
# Target sequence (P43220 whole entry, looked up): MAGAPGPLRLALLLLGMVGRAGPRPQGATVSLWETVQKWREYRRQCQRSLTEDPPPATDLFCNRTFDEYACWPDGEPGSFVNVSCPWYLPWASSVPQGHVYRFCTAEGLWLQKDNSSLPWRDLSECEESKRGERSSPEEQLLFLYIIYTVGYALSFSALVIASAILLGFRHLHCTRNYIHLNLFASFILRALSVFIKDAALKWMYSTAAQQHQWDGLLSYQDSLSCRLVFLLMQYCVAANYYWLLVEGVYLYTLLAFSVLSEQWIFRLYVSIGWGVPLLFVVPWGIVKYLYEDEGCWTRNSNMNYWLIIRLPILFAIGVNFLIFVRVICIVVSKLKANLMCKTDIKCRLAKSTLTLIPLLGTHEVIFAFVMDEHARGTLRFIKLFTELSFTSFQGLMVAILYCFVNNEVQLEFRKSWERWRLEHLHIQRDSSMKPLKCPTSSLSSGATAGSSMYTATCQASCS
#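 GLP-1R inverse agonism mode: basal reporter luminescence in engineered HEK293 cells measured after one day of compound exposure at 37 deg C, with a 12 min room-temperature detection step.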
# GLP1R cytotox: cytotoxic in the GLP-1 receptor inverse agonist counter-screen; Potency, µM (titrated, usually from 38.3 µM), without a hit: top-dose activity change, negative = inhibition, usual class: inhibitors; hit rate 0.13% among 410,000; HEK293 cAMP-luciferase reporter cells, luminescence, 24 h;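 note: loss of luciferase light is scored as toxicity; % is set by controls: 0 for no effect and ±100 for the full control effect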
#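 Luminescence readout: signal drop marks cytotoxicity. Plated cells grew 12 h at 37 °C, 5% CO2, received 23 nL compound for 24 h, then got luciferase reagent, read after 12 min at RT.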
# GLP1R ag: agonists of human GLP-1 receptor. hit rate 0.007% among 380,000. AID 624172. Potency, µM (highest dose often 45.6 µM), inactives show at the top dose activation, hits mostly activators. HEK293 GLP-1R CRE-luciferase, luminescence, 4-6 h; cells express a hypersensitive GLP-1R form. P43220; note: % of control where 0% means no effect
# Numbers without * were called inactive; ? = inconclusive; · = not tested or not shown; ! = not active in a repeat; [ ] = dose if it differs, or a comment. Shown are actives, neighbours in structure and some others; about 1.7% of the full set was active somewhere. Calls come from the whole dose curve; as a rule, active = well fitted curve in the direction sought with a large enough effect; inconclusive = small, poorly fitted or top-dose-only effect, or another doubt; inactive = no such curve, though single readings can be large; an effect the other way counts as inactive or inconclusive. Potency is the fitted concentration of half-maximal effect.
SMILES,GLP-1R inv ag,GLP1R cytotox,GLP1R ag
CCCCC(CC)C(=O)Oc1ccc(O)c(C(C)(C)C)c1 (stereo not drawn),5.6µM*,?,17%
CC(SC(C)C(=O)NN=Cc1cccc(F)c1)C(=O)NN=Cc1cccc(F)c1 (stereo not drawn),1%,-5%,7%
COc1cccc(N2CC(NC(=O)C3CCCCC3)CC2=O)c1 (stereo not drawn),5%,0%,·
COc1ccc([C@@H]2CC=C(C(=O)O)[C@H](c3ccc(Br)cc3)N2S(=O)(=O)c2ccccc2C)cc1,?,-7%,1%
CCC1Nc2ncnc(N3CCCCC3)c2N(Cc2ccc(Cl)cc2)C1=O (stereo not drawn),10µM*!,-36%,-1%
Cc1ccc(Cc2c(-c3ccc(C)cc3)nc3c(Cl)cc(C(F)(F)F)cn23)cc1,-7%,4%,-4%
Cc1ccc(-n2cc(-c3ccccc3)c3c(NC4CCCC4)ncnc32)cc1,2.5µM*,-8%,·
CCOC(=O)CNC(c1ccccc1)c1cc(Br)ccc1NC(=O)c1cccc(Cl)c1 (stereo not drawn),8.9µM*,1%,·
Cc1cccc(C(=O)Nc2nnc(S(=O)(=O)N3c4ccccc4CC3C)s2)c1 (stereo not drawn),?,-12%,·
O=[N+]([O-])c1ccc(N/N=C2\CC3CC=CC23)cc1 (stereo not drawn),1.3µM*,?,11%
CN(C)S(=O)(=O)c1ccc(NC(=O)c2ccc(Br)o2)cc1,0%,-13%,4%
CSCC[C@H](NC(=O)[C@@H](Cc1ccc(O[S+](=O)([O-])O)cc1)NC(=O)[C@H](N)CC(=O)O)C(=O)NCC(=O)N[C@@H](Cc1c[nH]c2ccccc12)C(=O)N[C@H](CCSC)C(=O)N[C@H](CC(=O)O)C(=O)N[C@@H](Cc1ccccc1)C(N)=O,·,·,0%
O=C(CCS(=O)(=O)c1cc(Br)cc2c1N(C(=O)C1CC1)CC2)N1CCN(c2cccc(Cl)c2)CC1,-5%,18%,·
CCOC(=O)C(=CNc1ccc(-c2ccco2)c(Cl)c1)C(=O)OCC,0%,9%,1%
CC(OC(=O)Cn1cnc2ccccc2c1=O)C(=O)NCc1ccccc1 (stereo not drawn),2%,-3%,22%
CC(C)C[C@H]1CNC(=S)N1CC1CCN(CC2CCCC2)CC1,6%,1%,0%
O=C(c1ccco1)N1c2ccccc2Sc2ccccc21,?,-9%,0%
CC1=C(C(=O)N(C)C)CC(CC(=O)NC2CCCCC2)C(=O)N1Cc1ccc(F)cc1 (stereo not drawn),11%,1%,3%
CCN(Cc1nc(-c2ccc(Cl)cc2)no1)CC1CCCO1 (stereo not drawn),1.3µM*,21%,5%
COc1ccc(-n2c(Cc3ccccc3)nnc2SCc2ccc([N+](=O)[O-])cc2)cc1,?,-25%,35%
COc1ccc(N2C(=S)N=C(Nc3ccccc3)C23CCCCC3)cc1,8%,4%,-6%
COc1cccc(-c2sc3ccc(OC)cc3c2-c2ccc(OCCN3CCCC3)cc2)c1,?,5%,6%
CC(=O)Nc1ccc(NC(=O)c2cc(CN3CCCC3)on2)cc1,9%,3%,·
CCn1c(N2CCN(Cc3ccc([N+](=O)[O-])cc3)CC2)nc2ccccc21,?,-26%,2%
Cc1ccc(C)c(CNC(=O)c2cnc3sc(N4CCCC4)nn3c2=O)c1,-2%,2%,·
SMILES,GLP-1R inv ag,GLP1R cytotox,GLP1R ag
Cc1ccc2nc(C3CCCN3Cc3nc(CCC(C)C)no3)[nH]c2c1 (stereo not drawn),7.1µM*,3%,-4%
N#Cc1ccc(NC(=O)Cn2cnc([N+](=O)[O-])c2)cc1,-10%,-2%,6%
OCCN1CCN(c2ncnc3c2c(-c2ccccc2)cn3-c2ccc(F)cc2)CC1,-11%[0.307 µM],0%[0.307 µM],7%
Cc1ccc(S(=O)(=O)N(C)C[C@H]2OCCCC[C@@H](C)Oc3ccc(NC(=O)Cc4ccccc4)cc3C(=O)N([C@H](C)CO)C[C@@H]2C)cc1,17%,-5%,-1%
CC(C)(C)OC(=O)N(CCc1ccccc1)Cc1cccc(OCc2cccc(NC(=O)C3CCCC3)c2)c1,10µM*,-11%,18%
COc1ccc(-c2cccc(NC(=O)c3ccco3)c2)nn1,-4%,2%,1%
CN(C)c1ccc(C(CNC(=O)COc2ccc(Cl)cc2)N2CCOCC2)cc1 (stereo not drawn),13%,1%,·
Cc1cc(C)c(S(=O)(=O)NCCc2sc3nc(-c4ccc(F)cc4)nn3c2C)c(C)c1,?,-9%,·
CCOC(=O)c1cc(-c2ccccc2)nc2nc(N(CC)CC)sc12,?,315%,?
CC(C)Oc1ccc(CNC(=O)c2cccc(NC(=O)N3CCSc4ncccc43)c2)cc1,6%,-3%,·
CCc1ccc(NC(=O)NCC2CCN(Cc3cccc(Cl)c3)CC2)cc1,13µM*,-18%,-8%
COC(=O)c1cnn(-c2nc(OC)cc(OC)n2)c1C,-1%,7%,-1%
COc1ccccc1-c1oc2ccccc2c1C#CCO,-6%,1%,1%
Cc1onc(-c2ccc3c(c2)OCO3)c1-c1ccc2[nH]ccc2c1,8.9µM*,?,-1%
CCCCN1C(C(=O)c2ccccc2)=C(OC(=O)CC)c2ccccc2S1(=O)=O,?,-30%,·
CCc1nc2ccc(C(=O)N(C)Cc3ccccc3)cn2c1N(C)Cc1ccc(OC)cc1,2%,-1%,18%
Cc1nc2c(-c3ccc(F)cc3)c(C)nn2c(C)c1CCC(=O)NC(C)CCc1ccco1 (stereo not drawn),7.1µM*,14%,-1%
CC(C)C12CN3CC(C(C)C)(CN(C1)C3c1ccc(Cl)cc1)C2=O (stereo not drawn),3%,1%,·
CCCN(CCC)Cc1c(C(=O)N/N=C/C(C)=C\c2ccco2)nnn1-c1nonc1N,3.5µM*,-30%,0%
COc1ccc(C(C)(O)c2nc(-c3ccncc3)cs2)cc1 (stereo not drawn),-44%,-26%,3%
Cc1cccc(NS(=O)(=O)c2cccc(C(=O)NCC3(N4CCCCC4)CCCCC3)c2)c1,?,-16%,-4%
CN(CC(=O)O)c1ccc(S(=O)(=O)N2CCOCC2)cc1[N+](=O)[O-],-10%[7.66 µM],-1%[7.66 µM],-1%
O=C(c1ccoc1)N1CCC2(CC1)Oc1ccc(F)cc1C(=O)C21CC(c2ccccc2)=NO1 (stereo not drawn),-15%,3%,-2%
CN(C)CCCN(C(=O)C1=COCCO1)c1nc2ccc(Br)cc2s1,2µM*,?,0%
CN(Cc1nc(-c2ccc(Cl)cc2)no1)C(=O)CCN1C(=O)[C@H]2CC=CC[C@H]2C1=O,2µM*,1%,4%
COc1cc(CN2CCC(C(=O)NC(c3ccc(F)cc3)c3ccc4ccccc4n3)CC2)cc(OC)c1 (stereo not drawn),2.8µM*,-11%,0%
Clc1ccc(OC2CCN(Cc3nc(CC4CC4)no3)CC2)cc1,2µM*,0%,0%
Cc1nn(-c2ccccc2)c(Cl)c1C(=O)OC(C)C(=O)NC(=O)NC1CCCCC1 (stereo not drawn),?,63%,5%
O=C(NC1CCCCC1)c1n[nH]c2c1CCCCC2,2.5µM*,5%,-8%

# Bioassay records deposited in PubChem by National Center for Advancing Translational Sciences (NCATS).
